Assay results published in PubChem BioAssay (EPA / NIEHS).
Results filed as inconclusive are left out. Calls of active or inactive are those of the source. Rule for the calls: active = hit-call score of the fitted dose curve at least 0.9, where 1 is the maximum; inconclusive = response in the unintended direction; inactive = score below 0.9.

molecular target: human Matrix Metalloproteinase-9 (MMP9), MMP9 (gene 4318) (UniProt P14780); assay: NVS_ENZ_hMMP9: NovaScreen (NVS) Enzymatic Assay for human Matrix Metalloproteinase-9 (MMP9) (AID 2283190);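 note: cell-free recombinant MMP9 protease activity read by fluorescent substrate signal; active means inhibition seen as loss of fluorescence signal versus DMSO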
Summary of the method: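 Extracted enzyme, fluorescent substrate, 1 h post-dose read. Single conc 25 uM in duplicate, then concentration series for actives. Activity = signal loss relative to DMSO negative control.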

Chain of human Matrix Metalloproteinase-9 (MMP9), MMP9 (gene 4318) (P14780 whole entry, looked up): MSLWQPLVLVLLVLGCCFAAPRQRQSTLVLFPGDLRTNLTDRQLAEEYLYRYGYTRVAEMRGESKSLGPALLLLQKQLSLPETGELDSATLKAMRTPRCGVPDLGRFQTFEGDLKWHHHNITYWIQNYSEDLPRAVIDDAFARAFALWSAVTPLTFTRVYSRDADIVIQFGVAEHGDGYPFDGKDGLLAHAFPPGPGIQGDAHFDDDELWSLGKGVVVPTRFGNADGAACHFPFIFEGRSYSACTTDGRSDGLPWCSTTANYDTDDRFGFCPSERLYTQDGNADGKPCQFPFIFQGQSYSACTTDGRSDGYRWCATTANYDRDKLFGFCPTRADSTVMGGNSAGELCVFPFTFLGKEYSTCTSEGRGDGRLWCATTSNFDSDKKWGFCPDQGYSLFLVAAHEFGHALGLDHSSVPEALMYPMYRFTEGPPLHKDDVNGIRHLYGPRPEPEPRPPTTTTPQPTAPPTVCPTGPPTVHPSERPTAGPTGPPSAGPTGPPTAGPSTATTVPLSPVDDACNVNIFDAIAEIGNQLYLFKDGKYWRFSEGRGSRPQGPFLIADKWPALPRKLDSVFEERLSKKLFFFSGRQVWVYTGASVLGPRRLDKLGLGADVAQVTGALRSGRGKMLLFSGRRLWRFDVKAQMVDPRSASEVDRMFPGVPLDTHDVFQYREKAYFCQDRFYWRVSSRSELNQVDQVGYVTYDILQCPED

SMILES | outcome
C1=Cc2cccc3cccc1c23 | inactive
O=Cc1ccco1 | inactive
c1ccc(C2CO2)cc1 (configuration not stated) | inactive
O=[N+]([O-])c1ccc(Oc2ccc(Cl)cc2Cl)cc1 | inactive

molecular target: human Phosphodiesterase 4A1 (PDE4A1), PDE4A (gene 5141) (UniProt P27815); assay: NVS_ENZ_hPDE4A1: NovaScreen (NVS) Enzymatic Assay for human Phosphodiesterase 4A1 (PDE4A1) (AID 2283191)
Summary of the method: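 Fluorescent substrate turnover by recombinant PDE4A1 read after 1 h by mobility-shift separation. Primary duplicate screen at 25 uM; hits retested in concentration series with a 50 uM maximum, relative to DMSO.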

Chain of human Phosphodiesterase 4A1 (PDE4A1), PDE4A (gene 5141) (P27815 whole entry, looked up): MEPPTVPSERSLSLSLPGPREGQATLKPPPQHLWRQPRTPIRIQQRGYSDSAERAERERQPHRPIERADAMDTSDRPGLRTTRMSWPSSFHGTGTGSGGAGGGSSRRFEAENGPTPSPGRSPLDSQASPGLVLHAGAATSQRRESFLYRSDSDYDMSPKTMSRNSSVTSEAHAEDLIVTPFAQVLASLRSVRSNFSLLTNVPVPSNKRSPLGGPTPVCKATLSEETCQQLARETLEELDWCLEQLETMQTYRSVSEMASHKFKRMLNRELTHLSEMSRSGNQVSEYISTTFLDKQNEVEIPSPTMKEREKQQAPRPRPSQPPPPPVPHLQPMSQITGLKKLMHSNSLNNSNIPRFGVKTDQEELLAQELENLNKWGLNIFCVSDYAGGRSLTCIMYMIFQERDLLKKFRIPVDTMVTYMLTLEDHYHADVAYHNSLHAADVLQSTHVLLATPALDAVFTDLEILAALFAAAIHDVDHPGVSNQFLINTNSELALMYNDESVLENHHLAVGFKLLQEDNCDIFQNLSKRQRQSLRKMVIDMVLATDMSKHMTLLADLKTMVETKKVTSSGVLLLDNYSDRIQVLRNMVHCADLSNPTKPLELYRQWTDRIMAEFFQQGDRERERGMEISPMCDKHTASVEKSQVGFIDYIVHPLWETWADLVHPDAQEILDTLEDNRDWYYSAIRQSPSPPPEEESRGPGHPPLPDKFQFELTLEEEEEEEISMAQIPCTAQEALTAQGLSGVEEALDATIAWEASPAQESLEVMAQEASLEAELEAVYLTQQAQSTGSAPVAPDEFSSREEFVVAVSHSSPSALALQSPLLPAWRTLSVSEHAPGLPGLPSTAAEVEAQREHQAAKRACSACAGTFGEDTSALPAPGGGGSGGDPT

SMILES | outcome
CS(=O)(=O)NC(=O)c1cc(Oc2ccc(C(F)(F)F)cc2Cl)ccc1[N+](=O)[O-] | inactive
O=C(Oc1ccc(Br)cc1)N1CCN2CCC1CC2 | inactive
CN(C)c1ccc(C(=O)c2ccc(N(C)C)cc2)cc1 | inactive
CC(C)(C)OOC(C)(C)CCC(C)(C)OOC(C)(C)C | inactive

molecular target: human Phosphodiesterase 5 (PDE5), PDE5A (gene 8654) (UniProt O76074); assay: NVS_ENZ_hPDE5: NovaScreen (NVS) Enzymatic Assay for human Phosphodiesterase 5 (PDE5) (AID 2283194)
Summary of the method: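 Screening began in duplicate at 25 uM, with actives taken into concentration-response. Enzyme activity of recombinant PDE5 toward its substrate was measured at 1 h by fluorescence mobility-shift detection, relative to DMSO controls.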

SMILES | outcome | AC50
CCCSC(=O)N(CCC)CCC | inactive | 
C[C@]12C=CC3=C4CCC(=O)C=C4CC[C@H]3[C@@H]1CC[C@@H]2O |  | 25 µM (active)
CN(C)c1ccc(C(=O)c2ccc(N(C)C)cc2)cc1 |  | 29.1 µM (active)
Nc1ccc(Cl)cc1N |  | 12.6 µM (active)
c1ccc(C2CO2)cc1 (configuration not stated) | inactive | 

molecular target: human Protein Phosphatase, Mg2+/Mn2+ Dependent 1A (PPM1A), PPM1A (gene 5494) (UniProt P35813); assay: NVS_ENZ_hPPM1A: NovaScreen (NVS) Enzymatic Assay for human Protein Phosphatase, Mg2+/Mn2+ Dependent 1A (PPM1A) (AID 2283198)
Summary of the method: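 Primary screen in duplicate at 25 uM, with actives then titrated to a maximum of 50 uM. Recombinant PPM1A dephosphorylation of fluorescent substrate measured at 1 h, with substrate and product separated by mobility shift; inhibition fitted against DMSO.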

Chain of human Protein Phosphatase, Mg2+/Mn2+ Dependent 1A (PPM1A), PPM1A (gene 5494) (P35813 whole entry, looked up): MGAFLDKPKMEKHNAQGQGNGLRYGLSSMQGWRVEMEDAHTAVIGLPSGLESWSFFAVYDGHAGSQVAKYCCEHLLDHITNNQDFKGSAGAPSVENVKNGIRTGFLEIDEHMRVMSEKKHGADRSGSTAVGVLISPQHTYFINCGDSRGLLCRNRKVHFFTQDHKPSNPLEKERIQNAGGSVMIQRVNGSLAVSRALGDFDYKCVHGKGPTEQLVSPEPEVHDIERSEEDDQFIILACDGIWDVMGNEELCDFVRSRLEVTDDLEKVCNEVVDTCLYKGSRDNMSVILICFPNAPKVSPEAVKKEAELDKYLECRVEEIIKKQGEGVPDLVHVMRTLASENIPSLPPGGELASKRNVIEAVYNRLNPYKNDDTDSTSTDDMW

SMILES | outcome
CCOc1cccc(C2(N3CCN(c4ccccc4)CC3)CCC(C)CC2)c1 (configuration not stated) | inactive
CCC12COCN1COC2 | inactive
CCCCOC(=O)c1ccccc1C(=O)OCc1ccccc1 | inactive

molecular target: PPP2CA (gene 5515) (UniProt P67775); assay: NVS_ENZ_hPPP2CA: NovaScreen (NVS) Enzymatic Assay for human Protein Phosphatase 2 Aatalytic subunit Alpha (PPP2CA) (AID 2283199)
Summary of the method: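 Cell-free phosphatase activity: fluorescent substrate turnover by recombinant human enzyme, resolved by mobility shift at 1.33 h. Compounds passing the 25 uM duplicate primary screen were rerun in singleton series with a 50 uM top concentration.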

Chain of PPP2CA (gene 5515) (P67775 whole entry, looked up): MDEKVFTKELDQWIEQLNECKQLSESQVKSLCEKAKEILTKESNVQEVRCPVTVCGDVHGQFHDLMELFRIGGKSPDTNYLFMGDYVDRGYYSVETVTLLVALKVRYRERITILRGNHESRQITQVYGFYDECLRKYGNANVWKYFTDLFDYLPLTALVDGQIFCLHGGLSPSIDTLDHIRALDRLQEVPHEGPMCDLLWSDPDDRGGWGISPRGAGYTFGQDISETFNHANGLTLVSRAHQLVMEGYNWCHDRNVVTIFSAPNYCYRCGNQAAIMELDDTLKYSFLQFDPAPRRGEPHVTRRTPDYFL

SMILES | outcome
CC(C)(OOC(C)(C)c1ccccc1)c1ccccc1 | inactive
CCC12COCN1COC2 | inactive
Nc1ccc([N+](=O)[O-])cc1 | inactive

molecular target: Tyrosine-protein phosphatase non-receptor type 12 (Homo sapiens) (UniProt Q05209); assay: NVS_ENZ_hPTPN12: NovaScreen (NVS) Enzymatic Assay for human Protein Tyrosine Phosphatase Non-receptor Type 12 (PTPN12) (AID 2283204)
Summary of the method: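 Single-concentration duplicates (25 uM) preceded singleton concentration-response up to 50 uM for chemicals passing threshold. Cell-free recombinant PTPN12 activity was read 1.33 h after dosing via fluorescence after mobility-shift separation; loss of signal versus DMSO.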

Chain of Tyrosine-protein phosphatase non-receptor type 12 (Homo sapiens) (Q05209 whole entry, looked up): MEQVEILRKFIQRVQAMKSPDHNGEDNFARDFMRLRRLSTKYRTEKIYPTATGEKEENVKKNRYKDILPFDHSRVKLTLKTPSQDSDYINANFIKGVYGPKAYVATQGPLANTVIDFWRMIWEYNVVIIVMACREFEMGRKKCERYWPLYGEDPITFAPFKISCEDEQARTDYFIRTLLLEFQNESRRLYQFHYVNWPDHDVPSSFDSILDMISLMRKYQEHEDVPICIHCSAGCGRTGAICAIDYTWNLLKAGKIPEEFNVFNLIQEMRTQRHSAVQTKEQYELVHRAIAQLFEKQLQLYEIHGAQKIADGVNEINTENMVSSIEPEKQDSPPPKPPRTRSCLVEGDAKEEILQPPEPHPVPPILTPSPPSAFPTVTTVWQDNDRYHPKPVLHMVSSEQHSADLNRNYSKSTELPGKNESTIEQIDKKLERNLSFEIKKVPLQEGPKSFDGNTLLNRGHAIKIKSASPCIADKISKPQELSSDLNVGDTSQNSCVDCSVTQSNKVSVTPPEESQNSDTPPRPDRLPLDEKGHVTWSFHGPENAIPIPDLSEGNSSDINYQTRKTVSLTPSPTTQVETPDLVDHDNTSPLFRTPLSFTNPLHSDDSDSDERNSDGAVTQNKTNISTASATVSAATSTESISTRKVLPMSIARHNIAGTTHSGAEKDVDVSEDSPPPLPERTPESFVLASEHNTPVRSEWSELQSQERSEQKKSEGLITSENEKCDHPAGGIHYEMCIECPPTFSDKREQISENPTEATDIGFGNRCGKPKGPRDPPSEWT

SMILES | AC50 | outcome
OCCCBr | 25 µM (active) | 
Oc1ccc2ccc3cccc4ccc1c2c34 | 1.22 µM (active) | 
CO[C@@H]1[C@H](OC(=O)NC(=O)CCl)CC[C@]2(CO2)[C@H]1[C@@]1(C)O[C@@H]1CC=C(C)C |  | inactive
